Measured values from the supplement of paper PMC8975748.
Where a name gives a salt, the structure may show the parent alone.

test system: Saccharomyces cerevisiae BY4741 SeMeCo community; test: z-score of subpopulation abundance vs DMSO median, subpopulation auxotrophic for LUM; higher = larger share of this subpopulation than in DMSO controls; conditions: 10 µM; 24 h; SM minimal medium; subpopulation (auxotrophy): LUM
Experimental: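 Fluorescent four-plasmid SeMeCo (self-establishing metabolically cooperating S. cerevisiae BY4741 community; plasmids pH-mRuby2, pL-mWasabi, pU-eCFP, pM-TagRFP657) was grown 24 h in minimal SM medium with each Selleck FDA-approved drug at 10 µM in 384-well plates. Cells were fixed and imaged by high-content confocal microscopy. For each auxotrophic subpopulation (and the prototroph), a z-score gives the deviation from the DMSO vehicle-control population median.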

| Structure (SMILES) | z-score of subpopulation abundance |
| --- | --- |
| CN[C@@H]1[C@@H](O)[C@@H](O[C@@H]2[C@@H](O)[C@H](O[C@H]3O[C@H]([C@@H](C)O)[C@@H](O)[C@H](O)[C@H]3N)[C@@H](N)C[C@H]2N)OC[C@]1(C)O [Geneticin (G418 Sulfate)] | -0.36 |
| COc1ccc(C(CN(C)C)C2(O)CCCCC2)cc1 (stereo not given) [Venlafaxine] | 0 |
| N#Cc1nn(-c2c(Cl)cc(C(F)(F)F)cc2Cl)c(N)c1[S+]([O-])C(F)(F)F (stereo not given) [Fipronil] | -0.72 |
| CC[C@H]1[C@@H]2C[C@H]3[C@@H]4N(C)c5ccccc5[C@]45C[C@@H]([C@@H]2[C@H]5O)N3[C@@H]1O [Ajmaline] | -0.35 |
| Oc1cc(Cl)ccc1Oc1ccc(Cl)cc1Cl [Triclosan] | 0.02 |
| CNC1CC(N)C(O)C(OC2OC(CO)C(O)C3OC4(OC(C(N)CO)C(O)C(O)C4O)OC23)C1O (stereo not given) [Hygromycin B] | -0.17 |
| COc1cc2c(cc1OC)C1CC(=O)C(CC(C)C)CN1CC2 (stereo not given) [Tetrabenazine (Xenazine)] | 0.67 |
| CN(C)[C@@H]1C(=O)C(C(N)=O)=C(O)[C@@]2(O)C(=O)C3=C(O)c4c(O)cccc4[C@@](C)(O)[C@H]3[C@H](O)[C@@H]12 [Oxytetracycline (Terramycin)] | 0.18 |
| N[C@@H]1C[C@H]1c1ccccc1 [Tranylcypromine (2-PCPA) HCl] | -0.84 |
| COc1ccc2c(c1)[C@]13CCCC[C@@H]1[C@H](C2)N(C)CC3 [Dextromethorphan hydrobromide hydrate] | -0.51 |
| O=c1cccc2n1C[C@@H]1CNC[C@H]2C1 [Cytisine] | -0.47 |
| Cc1cc(C(C#N)c2ccc(Cl)cc2)c(Cl)cc1NC(=O)c1cc(I)cc(I)c1O (stereo not given) [Closantel] | 0.43 |
| CC(C)(O)C(Cl)(Cl)Cl [Chlorobutanol] | 0.26 |
| Cn1cc(C2=C(c3cn(C4CCN(Cc5ccccn5)CC4)c4ccccc34)C(=O)NC2=O)c2ccccc21 | -0.2 |
| CCC1=C[C@H]2CN3CCc4c([nH]c5ccccc45)[C@](C(=O)OC)(C2)[C@H]13 [Catharanthine] | -0.3 |
| CC1(C)SC2C(N)C(=O)N2C1C(=O)O (stereo not given) [6-Aminopenicillanic acid] | -0.93 |
| CN1c2ccccc2C(NCCCCCCC(=O)O)c2ccc(Cl)cc2S1(=O)=O (stereo not given) [Tianeptine sodium] | 0.15 |
| CN(C)[C@@H]1C(=O)C(C(N)=O)=C(O)[C@@]2(O)C(=O)C3=C(O)c4c(O)cccc4[C@@](C)(O)[C@H]3[C@H](O)[C@@H]12 [Oxytetracycline Dihydrate] | 0.01 |
| CC(=O)OCC1=C(C(=O)O)N2C(=O)C(N)C2SC1 (stereo not given) [7-Aminocephalosporanic acid] | -0.51 |
| CC[C@@]1(O)C(=O)OCc2c1cc1n(c2=O)Cc2cc3ccccc3nc2-1 [Camptothecin] | -0.25 |

| Structure (SMILES) | z-score of subpopulation abundance |
| --- | --- |
| COc1ccc(C=O)cc1 [p-Anisaldehyde] | -0.69 |
| C[N+]1(C)[C@@H]2C[C@@H](OC(=O)[C@H](CO)c3ccccc3)C[C@H]1[C@@H]1O[C@@H]12 [Methscopolamine] | 0.43 |
| CC(C)N(CCC(C(N)=O)(c1ccccc1)c1ccccn1)C(C)C (stereo not given) [Disopyramide] | 0.92 |
| NCC(O)c1ccc(O)cc1 (racemic) [(+,-)-Octopamine HCl] | 0.58 |
| Nc1nc(N)nc(NC2CC2)n1 [Cyromazine] | 0.89 |
| CCOC(=O)Nc1ccc(NCc2ccc(F)cc2)cc1N [Retigabine] | -0.25 |
| C=CCN1C[C@H](C(=O)N(CCCN(C)C)C(=O)NCC)C[C@@H]2c3cccc4[nH]cc(c34)C[C@H]21 [Cabergoline] | 0.18 |
| CCN(C)C(=O)Oc1cccc([C@H](C)N(C)C)c1 [Rivastigmine] | -0.27 |
| CC(NC(C)(C)C)C(=O)c1cccc(Cl)c1 (stereo not given) [Amfebutamone (Bupropion) HCl] | -0.86 |
| NC(=O)CN1CCCC1=O [Piracetam] | 2.09 |
| C=CC[C@]1(O)CC[C@H]2[C@@H]3CCC4=CC(=O)CCC4=C3C=C[C@@]21C [Altrenogest] | -0.14 |
| C[N+](C)(C)CCCCCCCCCC[N+](C)(C)C [Decamethonium Bromide] | 0.08 |
| C=C(C)[C@H]1Cc2c(ccc3c2O[C@@H]2COc4cc(OC)c(OC)cc4[C@@H]2C3=O)O1 [Rotenone (Barbasco)] | -0.01 |
| CC[C@@H](C(N)=O)N1CCCC1=O [Levetiracetam] | -0.55 |
| CCN(CC)CCOC(=O)C(O)(c1ccccc1)c1ccccc1 [Benactyzine hydrochloride] | -0.06 |
| COc1ccc(C(CN(C)C)C2(O)CCCCC2)cc1 (stereo not given) [Venlafaxine HCl] | 1.02 |
| CC[N+](C)(CC)CCOC(=O)C(O)(c1ccccc1)c1ccccc1 [Methylbenactyzine Bromide] | -1.06 |
| NCCc1c[nH]c2ccc(O)cc12 [Serotonin HCl] | -0.88 |
| CN1[C@@H]2C[C@@H](OC(=O)[C@H](CO)c3ccccc3)C[C@H]1[C@@H]1O[C@@H]12 [Scopolamine HBr trihydrate] | -0.33 |
| C#C[C@]1(O)C=C[C@H]2[C@@H]3CCC4=CC(=O)CC[C@@H]4[C@H]3CC[C@@]21CC [Gestodene] | 0.24 |
